These results are taken from the OligoGym collection.
Also: reference of the scale not given here.

For one experiment, the target named is MAPKAPK5. Briefly: pooled miR-30 sensor sort-seq; sequence = guide strand. The following applies: shRNA.
Take TATCTGTGAATCCACGACCATT: the sensor-assay potency score (higher = more potent) was -1.59.

ATAATCTGAACTATGTTTGGGT came in with a sensor-assay potency score (higher = more potent) of 0.519. The sequence TATGATGCCAGATTTCTCCTTC yielded a sensor-assay potency score (higher = more potent) of 0.745.

As for TATTCTTCTAAAATGGAAGTTT, the sensor-assay potency score (higher = more potent) was -0.731.

TTTCTTCGCATATCCTTTGGGA showed a sensor-assay potency score (higher = more potent) of -0.249. The same measure, in the same setting: next, TCTGACTCCACTCTTCCTCTGG: 0.0951; TTCAATAATCTGAACTATGTTT: -0.32.

Regarding TAGTCGATCTACTTTATCTGTG, the sensor-assay potency score (higher = more potent) is -0.684.

As to TAACTGGACCACTAATTCCAGC, the sensor-assay potency score (higher = more potent) was -1.31. The same measure, in the same setting: next, TTTACACAGACTCTAACTGGAC: -0.371; TTAGTCGATCTACTTTATCTGT: -0.383; TTGCTCTTCTATCACCTGCTTC: -0.717.

Another experiment deals with MARCH9. The description is as above. As to conditions: shRNA.
For the sequence ATACATGCCGTAGCAGATCTGA, the sensor-assay potency score (higher = more potent) was -0.925.

In turn, TATGGCAGCAATCTGGACCTTC had a sensor-assay potency score (higher = more potent) of -0.025. The same measure, in the same setting: next, TAGCAGAGCTCACAGCTCCAGG: -0.864; TAGTACTCCTCCTCGTCGCCGT: -0.394; TTGTCCAGCTGGTACCTCCAGC: -0.754. For TACTTGAAGTAGCAGAGCTCAC, the sensor-assay potency score (higher = more potent) is -1.11.

As to TGCAAGATTGTATAACCGCAGC, the sensor-assay potency score (higher = more potent) is -1.34. Still for that read-out and setting: to TAATTTAGGACCTTCCACTGCT belongs 0.933. In the case of TGAAAGAGCAGATCCTGTCGTT, the sensor-assay potency score (higher = more potent) was 0.563.
